Assay outcomes as filed in PubChem.
Pf growth 48h = inhibits P. falciparum growth in the first generation, 48 h; Potency, µM (top dose mostly 28.7 µM), inactives show at the top dose activity change, negative = inhibition, actives largely listed as inhibitors; P. falciparum luciferase growth in erythrocytes, 48 h; AID 504832; 310,000 tested, 5.9% active; also: potency is read from the fitted curve at half-maximal effect; % is scaled to controls: 0 for no effect and ±100 for the full control effect
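Read-out is firefly luciferase luminescence from an integrated reporter in P. falciparum, so falling signal marks reduced parasite growth. Infected erythrocytes were at 2% hematocrit and 0.1% parasitemia (final) in Albumax-supplemented RPMI 1640.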
FBPA Giardia inh = Giardia lamblia aldolase inhibition; A8B2U2; purified Giardia FBPA; 290,000 tested, 0.71% active; Potency, µM (titrated, usually from 59.6 µM), without a hit: at the top dose activity, negative = inhibition, hits mostly inhibitors; also: potency is read from the fitted curve at half-maximal effect; % is scaled to controls: 0 for no effect and ±100 for the full control effect; nearly all actives have a fitted effect of over 55% in size
Target sequence (A8B2U2 whole entry, looked up): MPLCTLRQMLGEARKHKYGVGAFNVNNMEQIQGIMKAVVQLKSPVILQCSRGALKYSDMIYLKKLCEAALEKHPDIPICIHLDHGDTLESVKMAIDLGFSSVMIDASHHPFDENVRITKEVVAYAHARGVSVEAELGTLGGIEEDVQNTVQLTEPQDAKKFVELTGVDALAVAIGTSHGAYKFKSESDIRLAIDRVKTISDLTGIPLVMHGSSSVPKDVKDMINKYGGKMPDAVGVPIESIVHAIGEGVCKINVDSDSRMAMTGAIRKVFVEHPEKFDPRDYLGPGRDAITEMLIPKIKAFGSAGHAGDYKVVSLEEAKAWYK
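40 nM FBPA preincubated 10 min at RT with compound (up to 57.5 uM final), then substrate plus GAPDH/TPI/NAD/arsenate coupling and diaphorase/resazurin added. Fluorescence read after 20 min at RT, 525/598 nm.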
Shiga toxin inh = inhibitors of Shiga toxin in Vero cells; Vero cells, Shiga toxin protein synthesis inhibition reporter; inhibition, % at 38.7 µM; 290,000 tested, 9.2% active; AID 2315; in the data active = inhibition mostly above about 28%, no sharp cut-off; inactive = mostly below about 43%; also: 0% is about no effect
NS1 function inh = blocks influenza NS1 protein function; Potency, µM (titrated, usually from 46.1 µM), without a hit: at the highest dose activity, positive = more growth; 270,000 tested, 0.4% active; calls by dose curve; also: potency is read from the fitted curve at half-maximal effect; actives are rising curves; nearly all actives have a fitted effect of over 50% in size
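A cell-based growth assay was used: compounds that relieve NS1-induced slow growth of budding yeast raise OD600. Assay medium was yeast nitrogen base with ammonium sulphate and -URA supplement, pH 6.0, with 2% galactose.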
Pf growth 96h = inhibits malaria parasite growth, 96 h. Potency, µM (titrated, usually from 28.7 µM), inactives show top-dose activity change, negative = inhibition, actives largely listed as inhibitors. 320,000 tested, 6.9% active. AID 504834. P. falciparum luciferase reporter growth, 96 h; also: potency is read from the fitted curve at half-maximal effect; % is scaled to controls: 0 for no effect and ±100 for the full control effect
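Two parasite generations (96 h, 37 C, 5% CO2) of compound exposure in infected erythrocytes (0.05% parasitemia, 2% hematocrit). Luciferase-reporter P. falciparum; decreased luminescence indicates inhibited growth, aimed at apicoplast-acting delayed death.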
Cycloheximide cs = counter-screen hit for Shiga toxin inhibitors, cycloheximide; max response, %; AID 2314; 300,000 tested, 12% active; cell reporter, cycloheximide protein synthesis inhibition counterscreen; in the data active = max response mostly above about 13%, no sharp cut-off; inactive = mostly below about 14%; also: read at 38.3 µM for the half of the compounds with a filed dose; 0% is about no effect
* hit, by the source's call; i = inactive; ? = inconclusive; . = no result given; [ ] = dose if it differs, or a comment. Most compounds without a hit are left out; they make up all but 21% or so of the library. Unless noted, calls follow the shape of the dose curve; as a rule, active = well fitted curve in the direction sought with a large enough effect; inconclusive = small, poorly fitted or top-dose-only effect, or another doubt; inactive = no such curve, though single readings can be large; an effect the other way counts as inactive or inconclusive.

SMILES	Pf growth 48h	FBPA Giardia inh	Shiga toxin inh	NS1 function inh	Pf growth 96h	Cycloheximide cs
CSc1cccc(NC(=O)COC(=O)c2ccccn2)c1	70%	.	.	.	50%	.
O=C(N/N=C/CCc1ccccc1)c1ccccc1	18%	3%	53*	11%	-26%	37*
OC(c1cccs1)(c1cccs1)C1C[N+]2(CF)CCC1CC2 (stereo unspecified)	10µM*	-1%	11	1%	2.3µM*	-2
O=C(O)c1ccc(N/N=C/C=C/c2ccccc2[N+](=O)[O-])cc1	i	-5%	52*	.	i	45*
COc1ccc(C2=NN(C(=O)COC(=O)c3ccc(NC(=O)CC#N)cc3)C(c3ccco3)C2)cc1 (stereo unspecified)	12µM*	.	.	.	?	.
COc1cc(/C=N/NC(=O)Nc2ccccc2)ccc1OC(C)=O	140%	-1%	53*	27%	123%	39*
C#CCCCO/N=C1/[C@H]2O[C@@H]2[C@@H](O)[C@H]2[C@H]1CCn1c(=O)n(-c3ccccc3)c(=O)n12	.	2%[12.9 µM]	.	.	.	.
COc1ccccc1NC(=O)CCC(=O)OCC(=O)c1ccc(C)c([N+](=O)[O-])c1	16%	.	-18	15%	117%	-2
COC(=O)COc1ccc2cc(-c3ccccc3)c(=O)oc2c1	?	-2%	-3	-24%	43%	-3
Cc1ccc(C(=O)C(C)Sc2nnc(N)s2)cc1 (stereo unspecified)	7%	1%	25	.	3%	15*
COc1ccc(Cc2nnc(NC(=O)C(C)C)s2)cc1	-7%	6%	-2	-6%	2%	-1
Cc1cccn2c(=O)c(C(=O)NC3CC(C)CC(C)(C)C3)c(O)nc12 (stereo unspecified)	3.7µM*	.	.	.	?	.
COc1ccc(CNC(=O)C2CCN(S(=O)(=O)c3ccc4c(c3)CC(C)N4C(C)=O)CC2)cc1 (stereo unspecified)	?	6%	14	-7%	12µM*	3
CCCCn1c(N)c(N(CC(C)C)C(=O)c2ccc(C)c(S(=O)(=O)N3CCCCC3)c2)c(=O)[nH]c1=O	?	.	.	.	-21%	.
CCOc1cc(CNc2cccc3ccccc23)cc(Br)c1OCC(=O)NC(C)(C)C	.	-4%	-3	19%	9.3µM*	11
O=C(CSc1nnc(-c2cccnc2)o1)Nc1nccs1	45%	.	.	.	54%	.
Cc1noc(C)c1-c1nccc(NCc2ccccc2)n1	.	-10%	.	.	.	.
COc1cccc(Nc2ncc3nc(CCc4ccccc4)c(=O)n(CCC#N)c3n2)c1	.	0%	.	.	.	.
Clc1ccc2nncn2n1	-12%	3%	-7	.	?	-2
CCOc1ccccc1NC(=O)c1cccc(NC(=O)C2CCCC2)c1	-28%	14%	-1	-11%	?	2
Cc1ccc(/C=C/c2nc3ccccc3s2)s1	75%	-11%	29	-4%	.	24*
CCn1c2ccccc2c2cc(NC(=O)C(=O)N3CCOCC3)ccc21	19%	-3%	86*	0%	?	35*
S=C(Nc1ccccc1)Nc1nc2ccccc2n1CCOc1ccc(Cl)cc1	7.4µM*	-20%	26	3%	12µM*	9
CC1CCN(C(=O)COc2ncnc3ccccc23)CC1	51%	6%	37*	.	53%	23
O=C1CN(C(=O)CSc2nnnn2-c2ccc(Cl)cc2)c2ccccc2N1	4.7µM*	-3%	10	-8%	54%	1
SMILES	Pf growth 48h	FBPA Giardia inh	Shiga toxin inh	NS1 function inh	Pf growth 96h	Cycloheximide cs
C/C(CCN1CCCCc2nc(C)c(C)cc21)=N\O[C@@H](C)CN1CCCc2nc(C)c(C)cc21	.	-1%[12.9 µM]	.	.	.	.
CO[C@H]1COC(=O)[C@H](C)COC(=O)C/C=C\[C@@H](C)[C@H](OC)COC(=O)C/C=C\[C@@H]1C	.	-1%[12.9 µM]	.	.	.	.
Cc1ccc(N=Cc2c(O)n(-c3cc(Cl)ccc3N3CCOCC3)c(=O)c3ccccc23)cc1C	2.6µM*	0%	-17	22%	.	1
CC(C)C[C@H](NC(=O)c1[nH]cnc1C(=O)Nc1ccc(CNC(=O)OC(C)(C)C)cc1)C(=O)OCc1ccccc1	12µM*	?	-4	-3%	?	-1
CCCCc1ccc(Nc2nc(N3CCOCC3)nc(N3CCOCC3)n2)cc1	?	?	-2	4%	?	11
Cc1ccccc1NC(=O)c1ccc2c(c1)C(=O)N(CC(C)C)C2=O	-2%	8%	.	2%	-13%	-3
